# An excerpt weighted towards active compounds, which were near 19% of everything screened.
# HT1080 IDH1KD tx: toxicity to HT-1080 IDH1 knockdown cells (counter line); HT-1080 IDH1 knockdown viability, ATP luminescence, 48 h; Potency, µM (series often up to 46.1 µM), for the others: at the top dose activity, negative = toxicity, usual class: cytotoxic; hit rate 2% among 360,000; AID 686971;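 further: potency means the concentration at half of the fitted maximal effect; 0% = DMSO wells and -100% = cell-free medium wells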
#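 Cytotoxicity counter-line: IDH1KD HT-1080, 48 h, CellTiter-Glo. Curves classed by r2, magnitude and activity.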
# HT1080-NT tox: kills 2HG-producing HT-1080-NT fibrosarcoma cells. HT-1080-NT fibrosarcoma viability, CellTiter-Glo ATP luminescence, 48 h. Potency, µM (titrated, usually from 46.1 µM), for inactives: at the top dose activity, negative = less viability, usual class: cytotoxic. hit rate 1.6% among 360,000;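 further: NT is the 2HG producing partner of a matched IDH1 knockdown line; potency means the concentration at half of the fitted maximal effect; 0% = DMSO-treated cells and -100% = media-only wells without cells; nearly all actives have a fitted effect of over 55% in size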
#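 HT-1080-NT fibrosarcoma cells (2HG-overproducing), 750 cells/well in RPMI with 5% FBS, dosed after 2 h and incubated 48 h at 37C. CellTiter-Glo luminescence normalized to DMSO and no-cell wells; concentration-response curves fitted and classed.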
# DT40 TDP1 CPT: DT40-hTDP1 cell growth loss with CPT | Potency, µM (highest dose often 46.2 µM), inactives show top-dose activity change, negative = growth inhibition, most hits filed as inhibitors | hit rate 12% among 420,000 | chicken DT40 Tdp1-/-;hTDP1 cells + 20 nM CPT, ATP luminescence, 48 h; further: potency means the concentration at half of the fitted maximal effect; nearly all actives have a fitted effect of over 55% in size
#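 Chicken DT40 Tdp1-/- cells stably complemented with human TDP1 were seeded at 400 cells/well in medium containing 20 nM camptothecin, exposed to pin-transferred compounds, and grown at 37 °C for at least 48 hr. Viability was read as ATP luminescence.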
# IL-1B inflam inh: inhibitors of inflammasome signaling (IL-1 beta secretion) | THP-1 LPS/ATP IL-1B secretion, AlphaLISA, 16 h; hits give low values | activity change, % at 57.5 µM | hit rate 4.7% among 360,000; in the data active means activity change below about -50%; inconclusive means mostly about -30% to -49%
#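 Secreted IL-1B measured by AlphaLISA bead assay after 16 h compound exposure of THP-1 cells; compounds (final up to 57.5 uM) added 1 h before LPS (250 ng/mL) and ATP (1.25 mM) stimulation; lower signal means less secretion.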
# TDP1 cell noCPT: qHTS for Inhibitors of human tyrosyl-DNA phosphodiesterase 1 (TDP1): qHTS in cells in absence of CPT | DT40 Tdp1-/- hTDP1 cells, no CPT, ATP luminescence, 48 h | Potency, µM (titrated, usually from 46.2 µM), for inactives: at the top dose activity change, negative = growth inhibition, usual class: inhibitors | hit rate 15% among 420,000; further: potency means the concentration at half of the fitted maximal effect; nearly all actives have a fitted effect of over 55% in size
#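 A cellular qHTS used chicken DT40 cells lacking endogenous Tdp1 but carrying stably transfected human TDP1. Compounds were applied without camptothecin, and cell growth kinetics were judged by ATP-dependent luminescence after ≥48 hr.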
# * marks the source's active call; other numbers are inactive results; ? = inconclusive; . = no result given; [ ] = dose if it differs, or a comment. Unless noted, the call rests on the fitted dose curve; in most records, active means well fitted curve in the direction sought with a large enough effect; inconclusive means small, poorly fitted or top-dose-only effect, or another doubt; inactive means no such curve, though single readings can be large; an effect the other way counts as inactive or inconclusive. Unless noted, on the % scale 0 is the no-effect control and ±100 the full control effect.
SMILES,HT1080 IDH1KD tx,HT1080-NT tox,DT40 TDP1 CPT,IL-1B inflam inh,TDP1 cell noCPT
Cc1ccc(NP(=O)(Nc2ccc(C)cc2)Oc2ccccc2)cc1,?,-15%,5%,-71*,?
CCCCN(Cc1ccccc1)C1CCN(CCc2ccccc2)CC1,?,?,?,-65*,?
N#Cc1cccc(NC(=O)N2CCCC3(CCN(C(=O)Oc4ccccc4)CC3)C2)c1,.,.,1%,.,-12%
N#Cc1cccc(NC(=O)CSc2nc3c(cc2C#N)N2CCC3CC2)c1,.,.,?,.,16µM*
ClC1=C(Cl)[C@]2(Cl)[C@@H]3[C@H]4C[C@H]([C@@H]5O[C@H]45)[C@@H]3[C@@]1(Cl)C2(Cl)Cl,.,.,-8%,.,?
CCN(CC)C(=O)Oc1cc2c(-c3cc4cccc(OC)c4o3)cc(=O)oc2cc1C,9%,5%,16µM*,-11,23µM*
CC(C)n1nc(-c2cc3cc(O)ccc3[nH]2)c2c(N)ncnc21,.,.,0.094µM*,.,0.17µM*
Cc1c(O)c(O)cc2c1CC=C1[C@]3(C)CC[C@]4(C)CC[C@@](C)(C(=O)O)CC4[C@]3(C)CC[C@]12C (some centres not stated),.,.,7.3µM*,.,4.1µM*
Clc1ccc2c(c1)C(c1ccccc1Cl)=NCc1nnc(N3CCN(CCOc4ccccc4)CC3)n1-2,?,?,21µM*,?,16µM*
CC1=CC(=C2C(=O)NC(=O)NC2=O)C=C(C(F)(F)F)N1C(C)C,5%,14%,-1%,-3,2%
COc1ccccc1CNCCc1cccc(Cl)c1,-25%,-21%,18µM*,.,15µM*
COc1ccccc1CNCCc1ccc(F)cc1,-22%,-21%,?,0,-21%
O=C(NN=Cc1ccc(O)c(O)c1)c1ccccc1,-3%,11%,23µM*,0,23µM*
COc1cccc(C(=O)CCN[C@@H](C)[C@H](O)c2ccccc2)c1,.,.,13µM*,.,24µM*
COC(=O)C1=C(c2c(C)noc2C)C[C@@H]2CC[C@H]1N2C(=O)N1CCC(O)(c2ccc(Cl)cc2)CC1,4%,4%,?,-5,21µM*
O=c1n(Cl)c(=O)n(Cl)c(=O)n1Cl,.,.,7%,.,3%
[N-]=[N+]=CC(=O)OC[C@H](N)C(=O)O,6%,-1%,?,-12,?
c1ccc2c(CNC3CCCCCC3)c[nH]c2c1,20µM*,?,3.3µM*,-70*,7.3µM*
O=[N+]([O-])c1c(Cl)cccc1-c1c[nH]cc1Cl,.,.,21µM*,.,15µM*
CC12CN3CN(C1)CC(C)(C3)C2=NO,9%,2%,13%,7,17%
O=C(c1n[nH]c(=O)c2ccccc12)N1CCC2(CC1)OCCO2,2%,2%,-8%,9,-8%
COc1ccc2c(c1)[C@@]13CCC=C[C@H]1[C@@H](C2)NCC3,?,?,-29%,-30,?
COC(=O)[C@@]12CCCCN1[C@H](c1ccc(-c3ccc(Cl)c(Cl)c3)c(OC)c1)[C@H]1C(=O)N(C)C(=O)[C@H]12,13%,16%,18µM*,2,16µM*
Cc1ccc2[nH]c(=S)n(-c3cccnc3)c(=O)c2c1,7%,20%,4%,9,22%

# High-throughput results from PubChem BioAssay.
